{"source": "PubChem BioAssay (Tox21)", "note": "“And” between values parts separate entries of the source, which are not always exact repeats. Equal values may be shown once. Inconclusive results are not listed. Where a call stands in place of a potency, no number is given. Where a structure was tested more than once in an assay, its records may differ in their call. The source made the active and inactive calls. The call rests on the fitted dose curve; in most records, active means well fitted curve in the direction sought with a large enough effect in the repeat runs; inconclusive means weak or mixed curves; inactive means no such curve, though single readings can be large; an effect the other way counts as inactive or inconclusive. Further: nearly all actives have a fitted effect of over 50% in size. Potency means the concentration at half of the fitted maximal effect.", "data": [{"biological_target": "Voltage-gated inwardly rectifying potassium channel KCNH2 (Homo sapiens) (UniProt Q12809)", "sequence (Q12809 whole entry, looked up)": "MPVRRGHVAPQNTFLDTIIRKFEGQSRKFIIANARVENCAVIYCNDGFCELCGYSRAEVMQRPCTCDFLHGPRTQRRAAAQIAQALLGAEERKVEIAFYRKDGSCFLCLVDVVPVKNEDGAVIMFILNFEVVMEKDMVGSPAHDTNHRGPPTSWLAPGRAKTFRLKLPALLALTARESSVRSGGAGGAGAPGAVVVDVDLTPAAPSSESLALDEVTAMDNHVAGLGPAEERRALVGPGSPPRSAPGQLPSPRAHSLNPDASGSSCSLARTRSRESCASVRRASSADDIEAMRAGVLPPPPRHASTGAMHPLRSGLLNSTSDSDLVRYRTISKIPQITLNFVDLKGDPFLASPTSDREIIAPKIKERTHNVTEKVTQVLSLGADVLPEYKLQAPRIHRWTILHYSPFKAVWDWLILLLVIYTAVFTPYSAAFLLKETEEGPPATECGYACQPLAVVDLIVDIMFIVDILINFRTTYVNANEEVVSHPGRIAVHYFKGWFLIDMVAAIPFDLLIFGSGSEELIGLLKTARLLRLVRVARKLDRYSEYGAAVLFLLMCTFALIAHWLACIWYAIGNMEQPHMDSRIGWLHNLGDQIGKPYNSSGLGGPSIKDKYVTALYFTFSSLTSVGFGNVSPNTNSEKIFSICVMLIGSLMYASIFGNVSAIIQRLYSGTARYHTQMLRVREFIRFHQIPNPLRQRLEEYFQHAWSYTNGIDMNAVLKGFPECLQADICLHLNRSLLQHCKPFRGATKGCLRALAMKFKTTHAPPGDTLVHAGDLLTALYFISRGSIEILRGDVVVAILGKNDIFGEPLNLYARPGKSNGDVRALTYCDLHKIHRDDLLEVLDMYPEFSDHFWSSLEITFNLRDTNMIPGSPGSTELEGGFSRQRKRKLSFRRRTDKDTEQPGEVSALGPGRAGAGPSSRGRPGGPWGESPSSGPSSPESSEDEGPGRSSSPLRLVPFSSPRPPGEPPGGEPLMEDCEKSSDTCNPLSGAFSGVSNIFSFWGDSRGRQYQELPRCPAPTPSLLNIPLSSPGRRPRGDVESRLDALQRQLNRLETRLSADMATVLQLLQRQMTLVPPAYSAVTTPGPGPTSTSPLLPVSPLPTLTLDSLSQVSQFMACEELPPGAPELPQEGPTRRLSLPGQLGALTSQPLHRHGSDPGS", "assay": "Human Ether-a-go-go-Related Gene (hERG) channel small molecule antagonists: fluorescence cell-based qHTS assay (AID 1671200)", "details": "hERG-U2OS cells, FluxOR thallium flux fluorescence; series mostly up to 76.8 µM", "summary_of_the_method": "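hERG-U2OS cells plated overnight at 37 C, loaded with FluxOR II dye 1 h at RT in dark; after 10 min, thallium stimulus added. Fluorescence (480/540 nm) read kinetically for 2 min at 1 s intervals.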", "values": [{"smiles": "c1ccc2c(c1)c1cccc3ccc4cccc2c4c31", "Potency": "inactive"}, {"smiles": "C#C[C@]1(O)CC[C@H]2[C@@H]3CCC4=Cc5oncc5C[C@]4(C)[C@H]3CC[C@@]21C", "Potency": "inactive"}, {"smiles": "CC(CCC(=O)O)(c1ccc(O)cc1)c1ccc(O)cc1", "Potency": "inactive"}, {"smiles": "CC(C)=CCC/C(C)=C\\CO", "Potency": "inactive"}, {"smiles": "CCCCOCCOCCOCCO", "Potency": "inactive"}, {"smiles": "CCC(C)c1ccccc1O", "note": "(stereo not drawn)", "Potency": "inactive"}, {"smiles": "CCOCCOCCO", "Potency": "inactive"}, {"smiles": "Nc1ncnc2nc[nH]c12", "Potency": "inactive"}, {"smiles": "Nc1ccc(S(=O)(=O)Nc2cnc3ccccc3n2)cc1", "Potency": "inactive"}, {"smiles": "COC(=O)C1=C(C)NC(C)=C(C(=O)OCCN(C)Cc2ccccc2)C1c1cccc([N+](=O)[O-])c1", "note": "(stereo not drawn)", "Potency": "10.9 µM (active) and 8.49 µM (active)"}, {"smiles": "C[Si](C)(C)O[Si](C)(C)C", "Potency": "inactive"}, {"smiles": "O=CCCCC=O", "Potency": "inactive"}, {"smiles": "CC(C)CC(C)(O)C#CC(C)(O)CC(C)C", "note": "(stereo not drawn)", "Potency": "inactive"}, {"smiles": "CCCCC(CC)COP(=O)(OCC(CC)CCCC)OCC(CC)CCCC", "note": "(stereo not drawn)", "Potency": "inactive"}, {"smiles": "c1cc(-c2ccncc2)ccn1", "Potency": "inactive"}, {"smiles": "OC(CCl)CCl", "Potency": "inactive"}, {"smiles": "O=P(O)(O)O", "Potency": "inactive"}, {"smiles": "CCCC(=O)O", "Potency": "inactive"}, {"smiles": "CCCCC(CC)COCC1CO1", "note": "(stereo not drawn)", "Potency": "inactive"}, {"smiles": "c1ccc2sc(SSN3CCOCC3)nc2c1", "Potency": "inactive"}, {"smiles": "CN(C)c1nc(N(C)C)nc(N(C)C)n1", "Potency": "inactive"}, {"smiles": "NNc1ccc(C(=O)O)cc1", "Potency": "inactive"}, {"smiles": "CC(C)OC(=O)C(C)(C)Oc1ccc(C(=O)c2ccc(Cl)cc2)cc1", "Potency": "27.5 µM (active) and 8.49 µM (active)"}, {"smiles": "OC[C@H]1O[C@@H]2O[C@H]3[C@H](O)[C@@H](O)[C@@H](O[C@H]4[C@H](O)[C@@H](O)[C@@H](O[C@H]5[C@H](O)[C@@H](O)[C@@H](O[C@H]6[C@H](O)[C@@H](O)[C@@H](O[C@H]7[C@H](O)[C@@H](O)[C@@H](O[C@H]8[C@H](O)[C@@H](O)[C@@H](O[C@H]1[C@H](O)[C@H]2O)O[C@@H]8CO)O[C@@H]7CO)O[C@@H]6CO)O[C@@H]5CO)O[C@@H]4CO)O[C@@H]3CO", "Potency": "inactive"}, {"smiles": "O=C(c1ccc(OCCN2CCCCC2)cc1)c1c(-c2ccc(O)cc2)sc2cc(O)ccc12", "Potency": "21.9 µM (active) and 43.6 µM (active)"}, {"smiles": "Cc1c(C(N)=O)cc([N+](=O)[O-])cc1[N+](=O)[O-]", "Potency": "inactive"}, {"smiles": "c1ccc2cc(Nc3ccc(Nc4ccc5ccccc5c4)cc3)ccc2c1", "Potency": "inactive"}, {"smiles": "CC(C)(C)NC(=O)[C@H]1CC[C@H]2[C@@H]3CC[C@H]4NC(=O)C=C[C@]4(C)[C@H]3CC[C@]12C", "Potency": "inactive"}, {"smiles": "COc1cccc2c1C(=O)c1c(O)c3c(c(O)c1C2=O)C[C@@](O)(C(=O)CO)C[C@@H]3O[C@H]1C[C@H](N)[C@H](O)[C@H](C)O1", "Potency": "inactive"}, {"smiles": "CN1C(C(=O)Nc2ccccn2)=C(O)c2ccccc2S1(=O)=O", "Potency": "inactive"}, {"smiles": "COC(=O)CCC(=O)OC", "Potency": "inactive"}, {"smiles": "COc1c(Cl)c(Cl)c(Cl)c(Cl)c1Cl", "Potency": "inactive"}, {"smiles": "COC(C)COC(C)COC(C)CO", "note": "(stereo not drawn)", "Potency": "inactive"}, {"smiles": "CC(=O)C1(C)CC2=C(CCCC2(C)C)CC1C", "note": "(stereo not drawn)", "Potency": "inactive"}]}, {"biological_target": "Cytochrome P450 3A4 (Homo sapiens) (UniProt P08684)", "sequence (P08684 whole entry, looked up)": "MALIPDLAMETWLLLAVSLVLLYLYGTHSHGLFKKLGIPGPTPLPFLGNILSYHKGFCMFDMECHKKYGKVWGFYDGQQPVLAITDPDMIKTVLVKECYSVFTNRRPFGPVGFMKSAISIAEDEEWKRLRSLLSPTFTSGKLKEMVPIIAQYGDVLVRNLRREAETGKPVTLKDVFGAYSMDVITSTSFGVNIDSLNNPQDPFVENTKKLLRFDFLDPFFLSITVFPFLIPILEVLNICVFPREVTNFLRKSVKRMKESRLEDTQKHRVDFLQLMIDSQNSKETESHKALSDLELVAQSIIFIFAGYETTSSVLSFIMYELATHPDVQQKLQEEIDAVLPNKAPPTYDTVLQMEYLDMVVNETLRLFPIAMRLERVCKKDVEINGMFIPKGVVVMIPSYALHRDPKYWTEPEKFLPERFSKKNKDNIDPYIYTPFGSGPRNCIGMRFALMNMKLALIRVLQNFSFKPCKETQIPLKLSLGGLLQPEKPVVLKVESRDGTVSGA", "assay": "Cytochrome P450 Family 3 Subfamily A Member 4 (CYP3A4) small molecule antagonists: luciferase reporter qHTS assay (AID 1671201)", "details": "P450-Glo CYP3A4 enzyme, luciferin luminescence, 1 h; series mostly up to 115 µM", "summary_of_the_method": "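P450-Glo CYP3A4 luminescent assay: compounds preincubated 10 min at room temperature with enzyme and proluciferin substrate, NADPH regeneration added, 1 h room-temperature reaction, stopped with luciferin detection reagent; luminescence read after 20 min. Ketoconazole positive control.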", "values": [{"smiles": "c1ccc2c(c1)c1cccc3ccc4cccc2c4c31", "Potency": "inactive"}, {"smiles": "CC(CCC(=O)O)(c1ccc(O)cc1)c1ccc(O)cc1", "Potency": "inactive"}, {"smiles": "CCCCOCCOCCOCCO", "Potency": "inactive"}, {"smiles": "CCC(C)c1ccccc1O", "note": "(stereo not drawn)", "Potency": "inactive"}, {"smiles": "Cc1cc2nc3c(=O)[nH]c(=O)nc-3n(C[C@H](O)[C@H](O)[C@H](O)CO)c2cc1C", "Potency": "inactive"}, {"smiles": "CCOCCOCCO", "Potency": "inactive"}, {"smiles": "Nc1ncnc2nc[nH]c12", "Potency": "inactive"}, {"smiles": "Nc1ccc(S(=O)(=O)Nc2cnc3ccccc3n2)cc1", "Potency": "inactive"}, {"smiles": "Cc1[nH]c(=O)c(C#N)cc1-c1ccncc1", "Potency": "inactive"}, {"smiles": "C[Si](C)(C)O[Si](C)(C)C", "Potency": "inactive"}, {"smiles": "O=CCCCC=O", "Potency": "inactive"}, {"smiles": "CCCCC(CC)COP(=O)(OCC(CC)CCCC)OCC(CC)CCCC", "note": "(stereo not drawn)", "Potency": "inactive and 5.64 µM (active)"}, {"smiles": "c1cc(-c2ccncc2)ccn1", "Potency": "inactive"}, {"smiles": "OC(CCl)CCl", "Potency": "inactive"}, {"smiles": "CCCC(=O)O", "Potency": "inactive"}, {"smiles": "CCCCC(CC)COCC1CO1", "note": "(stereo not drawn)", "Potency": "inactive"}, {"smiles": "c1ccc2sc(SSN3CCOCC3)nc2c1", "Potency": "inactive"}, {"smiles": "O=C(/C=C/c1ccccc1)OCc1ccccc1", "Potency": "inactive"}, {"smiles": "NNc1ccc(C(=O)O)cc1", "Potency": "inactive"}, {"smiles": "CC(C)OC(=O)C(C)(C)Oc1ccc(C(=O)c2ccc(Cl)cc2)cc1", "Potency": "inactive"}, {"smiles": "OC[C@H]1O[C@@H]2O[C@H]3[C@H](O)[C@@H](O)[C@@H](O[C@H]4[C@H](O)[C@@H](O)[C@@H](O[C@H]5[C@H](O)[C@@H](O)[C@@H](O[C@H]6[C@H](O)[C@@H](O)[C@@H](O[C@H]7[C@H](O)[C@@H](O)[C@@H](O[C@H]8[C@H](O)[C@@H](O)[C@@H](O[C@H]1[C@H](O)[C@H]2O)O[C@@H]8CO)O[C@@H]7CO)O[C@@H]6CO)O[C@@H]5CO)O[C@@H]4CO)O[C@@H]3CO", "Potency": "inactive"}, {"smiles": "Cc1c(C(N)=O)cc([N+](=O)[O-])cc1[N+](=O)[O-]", "Potency": "inactive"}, {"smiles": "c1ccc2cc(Nc3ccc(Nc4ccc5ccccc5c4)cc3)ccc2c1", "Potency": "inactive"}, {"smiles": "CC(C)(C)NC(=O)[C@H]1CC[C@H]2[C@@H]3CC[C@H]4NC(=O)C=C[C@]4(C)[C@H]3CC[C@]12C", "Potency": "inactive"}, {"smiles": "CN1C(C(=O)Nc2ccccn2)=C(O)c2ccccc2S1(=O)=O", "Potency": "inactive"}, {"smiles": "COC(=O)CCC(=O)OC", "Potency": "inactive"}, {"smiles": "COc1c(Cl)c(Cl)c(Cl)c(Cl)c1Cl", "Potency": "inactive"}, {"smiles": "COC(C)COC(C)COC(C)CO", "note": "(stereo not drawn)", "Potency": "inactive"}, {"smiles": "CC(=O)C1(C)CC2=C(CCCC2(C)C)CC1C", "note": "(stereo not drawn)", "Potency": "inactive"}]}]}
